According to PubChem BioAssay (NCATS):
Unmarked numbers belong to inactive results. Results filed as inconclusive are left out. A call without a number means that no potency is given here. Active and inactive are the calls of the source. Calls follow the shape of the dose curve; as a rule, active = well fitted curve in the direction sought with a large enough effect; inconclusive = small, poorly fitted or top-dose-only effect, or another doubt; inactive = no such curve, though single readings can be large; an effect the other way counts as inactive or inconclusive.

Experiments:
[1] = biological target: Glutathione peroxidase 1 (Homo sapiens) (UniProt P07203); experiment: Primary qHTS Assay for Inhibitors of Recombinant Selenoprotein Glutathione Peroxidase 1 (GPX1) (AID 1845191); also: nearly all actives have a fitted effect of over 65% in size
Sequence of Glutathione peroxidase 1 (Homo sapiens) (P07203 whole entry, looked up): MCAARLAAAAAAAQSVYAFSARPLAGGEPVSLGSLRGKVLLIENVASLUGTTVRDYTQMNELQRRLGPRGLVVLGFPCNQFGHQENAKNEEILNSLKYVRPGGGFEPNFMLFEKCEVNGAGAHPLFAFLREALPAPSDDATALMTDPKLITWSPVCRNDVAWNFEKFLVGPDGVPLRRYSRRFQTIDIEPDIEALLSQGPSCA
Outline: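 NADPH consumption tracked by fluorescence at 340/450 nm between t=0 and t=15 min, room temperature. Final mix: 10 nM GPX1, 100 nM glutathione reductase, 1 mM GSH, 0.5 mM NADPH, 0.5 mM cumene hydroperoxide, 0.01% BSA; 30 min compound–enzyme preincubation.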

[2] = biological target: Luciferin 4-monooxygenase (Photinus pyralis) (UniProt P08659); experiment: Primary firefly luciferase (FLuc) qHTS assay for identification of artifact compounds. (AID 1845220); also: nearly all actives have a fitted effect of over 60% in size; also: potency is read from the fitted curve at half-maximal effect
Outline: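 FLuc 10 nM; luciferin 10 uM; ATP 10 uM; Tris-acetate pH 7.6, Mg-acetate 10 mM; 15 min RT preincubation; 5 min reaction; luminescence.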

[3] = Primary fluorescence-based thiol-reactive (MSTI) qHTS assay for identification of artifact compounds. (AID 1845221); also: nearly all actives have a fitted effect of over 65% in size; also: potency is read from the fitted curve at half-maximal effect;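 as to activity change, negative = thiol reactive: series mostly up to about 54 µM; thiol-reactive compounds lower the probe fluorescence signal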
Outline: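 A multi-concentration qHTS design tested compounds against 4 uM MSTI, pH 7.4 phosphate-buffered saline. Plates were protected from light for 1 h at room temperature before imaging fluorescence.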

[4] = Primary redox qHTS assay for identification of artifact compounds. (AID 1845223)
Outline: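 Redox-cycling detection via DTT (250 uM final) oxidation coupled to Amplex Red (25 uM)/HRP (250 mU/mL) in HBSS. 15 min preincubation plus 30 min after DTT, room temperature. Ex/Em 525/598 nm; 4-parameter Hill fit against DMSO and 10 uM DA3003.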

[5] = system: Nanoluciferase (engineered Oplophorus gracilirostris luciferase); experiment: Primary Nanoluciferase (NLuc) qHTS assay for identification of artifact compounds. (AID 1845222);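 also: NLuc secreted into diluted conditioned medium of S16 cells; series mostly up to about 54 µM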
Outline: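 NLuc from S16 cell medium (1:55) plus test compounds, 15 min, room temperature. Luminescence after Nano-Glo (1:100) addition, 5 min.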

| Compound | Potency [1] | Potency [2] | Potency [3] | Potency [4] | Potency [5] | outcome [2] | activity change, negative = thiol reactive [3] | activity, negative = inhibition [5] | redox activity (% of DA3003) [4] |
| --- | --- | --- | --- | --- | --- | --- | --- | --- | --- |
| CC(C)(Oc1ccc(-c2nc3cc(Cl)ccc3s2)cc1)C(=O)O | inactive | 2.39 µM (active) | inactive | inactive |  |  |  |  |  |
| COc1ccc2c(c1)C=C1Cn3c-2c(C2CCCCC2)c2ccc(cc23)C(=O)NS(=O)(=O)N(C)CCOCCN(C)C1=O | inactive | inactive | inactive |  | inactive |  |  |  |  |
| CCC(C)/C=C(C)/C=C/C1=CC2=C(Cl)C(=O)C(C)(OC(C)=O)C(=O)C2=CN1CCCCC(N)C(=O)O (stereo not given) | inactive | inactive | 0.653 µM (active) |  | inactive |  |  |  |  |
| COc1ccc2[nH]c(S(=O)Cc3ncc(C)c(OC)c3C)nc2c1 (stereo not given) | inactive | inactive | 11.9 µM (active) | inactive | inactive |  |  |  |  |
| CCC(C)/C=C(C)/C=C/C1=CC2=CC(=O)C(C)(O)C(OC(C)=O)C2CO1 (stereo not given) | inactive | inactive |  |  | inactive |  |  |  |  |
| O=C(NCCN1CCCC1)c1cc(-c2ccc(CN3CCOCC3)cc2)nc2ccc(F)cc12 | inactive | inactive | inactive | inactive | inactive |  |  |  |  |
| CC(=O)/C=C/C1(O)C(C)=CC(=O)CC1(C)C (stereo not given) | inactive | inactive |  | inactive | inactive |  |  |  |  |
| O=C(OCc1ccccc1O[C@@H]1O[C@H](CO)[C@@H](O)[C@H](O)[C@H]1O)C1(O)C=CCCC1O (stereo not given in full) | inactive | inactive | 5.82 µM (active) | inactive | inactive |  |  |  |  |
| CC(C)=C1C[C@@]2(C)C(=CC1=O)CC[C@@H](O)[C@@H]2C | inactive | inactive | inactive | inactive | inactive |  |  |  |  |
| COC(=O)C1=CO[C@@H](O[C@@H]2O[C@H](CO[C@@H]3O[C@H](CO)[C@@H](O)[C@H](O)[C@H]3O)[C@@H](O)[C@H](O)[C@H]2O)[C@@H]2C(CO)=CC[C@H]12 | inactive | inactive | inactive | inactive | inactive |  |  |  |  |
| C[C@@H]1[C@H]2[C@H](O[C@@H]3O[C@H](CO)[C@@H](O)[C@H](O)[C@H]3O)OC=C(C(=O)O)[C@H]2C[C@@H]1OC(=O)/C=C/c1ccc(O)cc1 | inactive | inactive | 10.3 µM (active) | inactive | inactive |  |  |  |  |
| Cn1cc(-c2c[nH]c3ncnc(N4CCOCC4)c23)cn1 | inactive | inactive | inactive | inactive | inactive |  |  |  |  |
| CC[C@H]1OC(=O)[C@H](C)C(=O)[C@H](C)[C@@H](OC2O[C@H](C)C[C@H](N(C)C)[C@H]2O)[C@@H](C)C[C@@H](C)C(=O)/C=C/[C@]1(C)O (stereo not given in full) | inactive | inactive | inactive | inactive | inactive |  |  |  |  |
| C=C(C(=O)O)[C@@H]1CC[C@@]2(C)CCC[C@@](C)(O)[C@@H]2C1 | inactive | inactive | inactive | inactive | inactive |  |  |  |  |
| CCC(C)C(=O)OC[C@H]1O[C@H](O[C@H]2O[C@H](CO)[C@@H](O)[C@H](O)[C@H]2O)[C@H](O)[C@@H](O)[C@@H]1O (stereo not given in full) | inactive | inactive | inactive | inactive | inactive |  |  |  |  |
| OC[C@H]1O[C@@H](OCCc2ccccc2)[C@H](O[C@@H]2OC[C@@H](O)[C@H](O)[C@H]2O)[C@@H](O)[C@@H]1O | inactive | inactive | 4.12 µM (active) | inactive | inactive |  |  |  |  |
| COc1c(C)c(OCC(O)C(C)(C)O)cc2c1CNC2=O (stereo not given) | inactive | inactive |  | inactive | inactive |  |  |  |  |
| CC1=CC(=O)[C@]2(O[C@@H]3O[C@@H](C)[C@H](O)[C@@H](O)[C@H]3O)C=CO[C@@H](O[C@@H]3O[C@H](CO)[C@@H](O)[C@H](O)[C@H]3O)[C@H]12 | inactive | inactive | 5.82 µM (active) | inactive | inactive |  |  |  |  |
| CCC12CCCN3CCc4c(n(c5ccccc45)C(O)C1)C32 (stereo not given) | inactive | inactive |  |  | inactive |  |  |  |  |
| CC1(C)CC[C@]2(C(=O)O[C@@H]3O[C@H](CO)[C@@H](O)[C@H](O)[C@H]3O)CC[C@]3(C)C(=CCC4[C@@]5(C)C[C@H](O)[C@H](O[C@@H]6OC[C@@H](O)[C@H](O)[C@H]6O)[C@@](C)(CO)C5CC[C@]43C)C2C1 (stereo not given in full) | inactive |  |  |  |  | inactive [at 11.6 µM] | 298% [at 11.5 µM] | 3.66% [at 11.6 µM] | 17.7% [at 11.5 µM] |
| O=C(c1c2ccccc2cc2ccccc12)N1CCC(N2CCC[C@@H](C(=O)N3CCOCC3)C2)CC1 | inactive | inactive | inactive | inactive | inactive |  |  |  |  |
| c1ccc2c(Nc3nnc(-c4ccncc4)s3)cccc2c1 | inactive | 7.57 µM (active) | inactive | inactive | inactive |  |  |  |  |
| COC(=O)C1=COC(OC2OC(CO)C(O)C(O)C2O)C2C(C)C(OC(=O)/C=C/c3ccc(O)cc3)C(O)C12 (stereo not given) | inactive | inactive | 11.6 µM (active) |  | inactive |  |  |  |  |
